This passage reports Potency, outcome and activity change, negative = cytotoxic results from PubChem BioAssay (NCATS).

A short description of assay [1]: qHTS of pediatric cancer cell lines to identify multiple opportunities for drug repurposing: Primary screen for NB1643 cells (AID 1347099). Also: nearly all actives have a fitted effect of over 50% in size. Also: potency is read from the fitted curve at half-maximal effect.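 As to activity change, negative = cytotoxic: plate controls were DMSO neutral control for no effect and bortezomib positive control for full effect.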 In outline:
(§1)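 Phenotypic viability qHTS, 48 h compound exposure, CellTiter-Glo luminescence read-out; multi-concentration dosing so that potency and efficacy derive directly from the primary screen's curves.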
On the technique in general: Quantitative high-throughput screening tests each substance at several concentrations.

Assay [2] in a line: qHTS of pediatric cancer cell lines to identify multiple opportunities for drug repurposing: Primary screen for Rh18 cells (AID 1347102). Also: nearly all actives have a fitted effect of over 65% in size. Also: potency is read from the fitted curve at half-maximal effect. As to activity change, negative = cytotoxic: % is scaled to controls: 0 for no effect and ±100 for the full control effect. In outline:
(§2)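 Viability after 48 h compound treatment at 37C, 500-1,000 cells/well, read as ATP luminescence with CellTiter-Glo. Primary screens used 11-point (MIPE, 0.78 nM-46 µM) or 8-point (NPC, 0.59 nM-46 µM) final concentrations; follow-up screens used 11-point dilutions.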

The nature of assay [3]: qHTS of pediatric cancer cell lines to identify multiple opportunities for drug repurposing: Primary screen for MG 63 (6-TG R) cells (AID 1347105). Also: % is scaled to controls: 0 for no effect and ±100 for the full control effect; nearly all actives have a fitted effect of over 50% in size. In outline:
as §1

Assay [4] can be described thus: qHTS of pediatric cancer cell lines to identify multiple opportunities for drug repurposing: Primary screen for control Hh wild type fibroblast cells (AID 1347106).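 Also: series mostly up to about 46 µM; % is scaled to controls: 0 for no effect and ±100 for the full control effect; a drop in luminescence marks cytotoxicity and a rise apparent proliferation; nearly all actives have a fitted effect of over 55% in size.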 In outline:
as §2

A short description of assay [5]: qHTS of pediatric cancer cell lines to identify multiple opportunities for drug repurposing: Primary screen for Rh30 cells (AID 1347107). Also: series mostly up to about 46 µM; % is scaled to controls: 0 for no effect and ±100 for the full control effect; nearly all actives have a fitted effect of over 75% in size. In a few lines: as §2
A short description of assay [6]: qHTS of pediatric cancer cell lines to identify multiple opportunities for drug repurposing: Primary screen for Rh41 cells (AID 1347108).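 Also: series mostly up to about 46 µM; luminescence drop marks cytotoxic hits; nearly all actives have a fitted effect of over 70% in size.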 In a few lines: as §1
Assay [7] is described as follows: qHTS of pediatric cancer cell lines to identify multiple opportunities for drug repurposing: Primary screen for BT-12 cells (AID 1347101). Also: nearly all actives have a fitted effect of over 25% in size. Also: potency is read from the fitted curve at half-maximal effect.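 As to activity change, negative = cytotoxic: plate controls were DMSO for no effect and bortezomib positive control for full effect.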 In a few lines: (§3)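 Cells (500-1,000/well) rested 5 h, then received compounds for 48 h; metabolically active cells were measured by CellTiter-Glo luminescence. Final concentrations spanned up to 46 µM (MIPE, 11-point) or 0.59 nM-46 µM (NPC, 8-point) in primary screens, 11-point in follow-ups.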

Assay [8] can be described thus: qHTS of pediatric cancer cell lines to identify multiple opportunities for drug repurposing: Primary screen for RD cells (AID 1347104). Also: nearly all actives have a fitted effect of over 55% in size. Also: potency is read from the fitted curve at half-maximal effect.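 As to activity change, negative = cytotoxic: plate controls were DMSO for no effect and bortezomib for full effect.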 In a few lines: as §1
Assay [9] in a line: qHTS of pediatric cancer cell lines to identify multiple opportunities for drug repurposing: Confirmatory screen for SK-N-MC cells (AID 1347111).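 Also: potency is read from the fitted curve at half-maximal effect; cells exposed to compound for 48 h before the readout; nearly all actives have a fitted effect of over 70% in size.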 The settings on record: SK-N-MC cell viability. In outline: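 SK-N-MC cells at 500-1,000 cells/well in growth media were pre-incubated 5 h, then exposed to compounds at 11-point dilutions for 48 h at 37 degrees C, 5% CO2. Viability was read as CellTiter-Glo luminescence.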

A short description of assay [10]: qHTS of pediatric cancer cell lines to identify multiple opportunities for drug repurposing: Confirmatory screen for LAN-5 cells (AID 1347113). Also: % is scaled to controls: 0 for no effect and ±100 for the full control effect; nearly all actives have a fitted effect of over 65% in size. In a few lines:
as §2

The nature of assay [11]: qHTS of pediatric cancer cell lines to identify multiple opportunities for drug repurposing: Primary screen for OHS-50 cells (AID 1347103). Also: nearly all actives have a fitted effect of over 40% in size. Also: potency is read from the fitted curve at half-maximal effect.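 As to activity change, negative = cytotoxic: plate controls were DMSO neutral control for no effect and bortezomib positive control for full effect.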 In outline:
as §3

The nature of assay [12]: qHTS of pediatric cancer cell lines to identify multiple opportunities for drug repurposing: Primary screen for LAN-5 cells (AID 1347100). Also: potency is read from the fitted curve at half-maximal effect.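 As to activity change, negative = cytotoxic: plate controls were DMSO neutral control for no effect and bortezomib positive control for full effect.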 In outline: as §2
The nature of assay [13]: qHTS of pediatric cancer cell lines to identify multiple opportunities for drug repurposing: Primary screen for SK-N-SH cells (AID 1347098). Also: nearly all actives have a fitted effect of over 65% in size. Also: potency is read from the fitted curve at half-maximal effect.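 As to activity change, negative = cytotoxic: DMSO served as neutral control and bortezomib at 2.3 µM as positive control; % is scaled to controls: 0 for no effect and ±100 for the full control effect.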 In a few lines:
as §3

Assay [14] in a line: qHTS of pediatric cancer cell lines to identify multiple opportunities for drug repurposing: Confirmatory screen for BT-12 cells (AID 1347112). Also: % is scaled to controls: 0 for no effect and ±100 for the full control effect; nearly all actives have a fitted effect of over 55% in size. In a few lines: as §2
A short description of assay [15]: qHTS of pediatric cancer cell lines to identify multiple opportunities for drug repurposing: Confirmatory screen for NB-EBc1 cells (AID 1347115). Also: % is scaled to controls: 0 for no effect and ±100 for the full control effect; nearly all actives have a fitted effect of over 45% in size. In a few lines:
as §2

Each structure is given as a SMILES string. Inconclusive results are not listed. A number with no mark means an inactive call. Calls of active or inactive are those of the source. Calls follow the shape of the dose curve; as a rule, active = well fitted curve in the direction sought with a large enough effect; inconclusive = small, poorly fitted or top-dose-only effect, or another doubt; inactive = no such curve, though single readings can be large; an effect the other way counts as inactive or inconclusive.

Regarding `Cc1nc2sccn2c(=O)c1CCN1CCC(=C(c2ccc(F)cc2)c2ccc(F)cc2)CC1`, the Potency result in [1], in assay [2], in assay [3], in assay [5] and in [6] was “inactive” each time. In addition, the outcome in [4] was inactive.

As for `Nc1nc(N)c2nc(-c3ccccc3)c(N)nc2n1`, the Potency result in assay [1], in assay [2], in [3], in [6] and in assay [10] was “inactive” in each case. Further, the Potency in assay [7] is 13.8 µM (active); in [8] it was 23.7 µM (active); in assay [9], 3.69 µM (active).

Turning to `c1cc(CN2CCCCC2)cc(OCCCNc2nc3ccccc3s2)c1`, the Potency result in [1], in assay [2], in assay [3] and in assay [5] was “inactive” in each case. Also, the Potency in assay [11] is 27.6 µM (active). In assay [4], the compound was classed as inactive.

Consider `C[C@@H](O)[C@H]1C(=O)N2C(C(=O)O)=C(SCCN=CN)C[C@H]12`, for which the Potency result in assay [1], in [12], in [7], in [2], in [8] and in assay [3] was “inactive” throughout. Also, the Potency entry in assay [5] and in [6] was “inactive” throughout.

`COC(=O)C1=C(C)NC(C)=C(C(=O)OCCN(C)Cc2ccccc2)C1c1cccc([N+](=O)[O-])c1` (centres undefined): the Potency in [1] is 21.1 µM (active). Also, the compound was classed as inactive in [4]. Also, in [5], the Potency entry was “inactive”.

As for `Cc1nc2c([nH]1)c(=O)n(C)c(=O)n2Cc1ccco1`, the Potency result in assay [13], in [1], in assay [7], in [2], in assay [11] and in [8] was “inactive” in each case. Also, the Potency entry in assay [3], in assay [5] and in assay [6] was “inactive” throughout. In addition, in [4], the result was inactive.

`COCCOC(=O)C1=C(C)NC(C)=C(C(=O)OC(C)C)C1c1cccc([N+](=O)[O-])c1` (centres undefined): in [1], the Potency entry was “inactive”. The Potency is 18.8 µM (active) in assay [2] and 24.6 µM (active) in [11]. Besides, in assay [4], the call was inactive.

As to `CC(=O)Oc1cc(C(C)C)c(OCCN(C)C)cc1C`, the Potency result in assay [1], in [12], in assay [7], in assay [2], in [11] and in assay [8] was “inactive” throughout. In addition, the Potency entry in assay [3], in assay [5] and in [6] was “inactive” in each case.

For the compound `OCCN1CCN(CC/C=C2/c3ccccc3Sc3ccc(C(F)(F)F)cc32)CC1`, the results for the Potency in assay [13], in assay [12] and in assay [8] were 13.7 µM (active), 23.7 µM (active) and 26.6 µM (active), respectively. For the same compound, the compound was classed as inactive in [4]. The Potency result in [5] and in assay [6] was “inactive” each time.

On to `CN1CCN(C2=Nc3ccccc3Oc3ccc(Cl)cc32)CC1`, for which the Potency entry in assay [13], in assay [1], in assay [2], in assay [8], in assay [3] and in assay [5] was “inactive” throughout. Moreover, the Potency result in assay [6] is “inactive”. In assay [4], the compound was called inactive.

Regarding `COc1cc2c(cc1OC)-c1cc(=Nc3c(C)cc(C)cc3C)n(C)c(=O)n1CC2`, the Potency result in [2] and in assay [5] was “inactive” each time. Also, the Potency in [8] was 23.7 µM (active). For the same compound, in assay [4], the result was inactive.

Regarding `NCCCNCCSP(=O)(O)O`, the activity change, negative = cytotoxic was -0.785% [at 11.4 µM] in assay [13]; 7.51% [at 9.22 µM] in [1]; 27.4% [at 9.22 µM] in [12]; 8.37% [at 11.5 µM] in [7]; 9.05% [at 9.22 µM] in assay [2]; 5.02% [at 11.5 µM] in assay [11]. Moreover, the activity change, negative = cytotoxic in assay [8] is 5.99% [at 9.22 µM]; in assay [3], -7.37% [at 9.22 µM]; in assay [5], 17.5% [at 9.22 µM]; in [6], 20.1% [at 9.22 µM]; in assay [14] it was 1.94% [at 9.58 µM]; in assay [15] it was 10.1% [at 9.58 µM].
